# Test results from ChEMBL document CHEMBL4513216, “Probing the Open Global Health Chemical Diversity Library for Multistage-Active Starting Points for Next-Generation Antimalarials” (ACS Infect Dis, 2020).
# The whole screen tested about 68,000 compounds, of which about 2,700 (4%) showed an effect of 50% or more. Only a selection was taken, and strong results are over-represented in it overall.
# System: Plasmodium berghei
# Test: Screen against P. berghei liver stage (PbLuc), transformed with Luciferase, at 2uM
# Assay type: functional, HepG2
# Settings: tested at 2 uM
row,Structure (SMILES),INHIBITION [%]
1,COC[C@]1(O)CCN(Cc2cnc(N3CCOCC3)nc2)CC1(C)C,52.31
2,Cc1nnc(SCC(=O)c2cc3c(cc2Cl)NC(=O)C3)o1,54.73
3,Fc1ccccc1-c1cccc(C2CCCN(C3CCOCC3)C2)n1 (configuration not stated),25.4
4,N#CCCNC(=O)CSc1ccc(F)cc1F,21.22
5,O=C(Cc1n[nH]c2ccccc12)N1CCCC1Cn1cccn1 (configuration not stated),-36.73
6,CC(C)C1CN(C(=O)c2cc(F)cc3[nH]cnc23)CCS1 (configuration not stated),11.24
7,NC(=O)c1ccc(CNC(=O)Nc2cn[nH]c2)cc1,26.06
8,CC(Cn1cccn1)NC(=O)Nc1ccc(N(C)C)nc1 (configuration not stated),5.96
9,COc1ccc(N2CCC(N3CCOC(C(F)(F)F)C3)CC2)cc1 (configuration not stated),10.95
10,O=C1CC2(CCN(c3nncs3)C2)CN1c1ccccc1 (configuration not stated),-5.44
11,Cc1cccc(CN2C[C@@H]3COC[C@]3(CNC(=O)C3CC3)C2)c1,-2.81
12,Cc1ccc(CN2CC3(CCN(C(=O)C4CC4)CC3)CC2C(=O)O)o1 (configuration not stated),15.46
13,Cc1cc(C(=O)N(C)C)nc(C2(C)CCCN2c2ccccc2)n1 (configuration not stated),9.9
14,Cc1cccc(CN2C[C@@H]3COC[C@H](NS(C)(=O)=O)[C@@H]3C2)n1,32.85
15,CCOC[C@H]1CC[C@H]2[C@H](CCN2C(=O)c2ccncc2F)O1,0.82
16,CCN1CC(CN(C)Cc2nc(-c3cccc(Cl)c3)oc2C)CC1=O (configuration not stated),32.26
17,Cc1nc2c(c(N(C)Cc3ccccc3-n3cccn3)n1)CCNCC2,-19.21
18,OC1(CNCCc2csc(-c3ccncc3)n2)CCCNC1 (configuration not stated),10.72
19,COc1ccc(C2CC(=O)NCc3nc4ccccn4c32)cn1 (configuration not stated),54.3
20,CCN1CCN(C2CCN(Cc3cc(C)on3)CC2)C1=O,-14.11
21,COCC(NC(=O)c1ccoc1C)c1cccc(C(F)(F)F)c1 (configuration not stated),74.22
22,O=C(NCCN1CCCCC1)c1ccoc1,6.12
23,Cn1cc(-c2cc(C(F)F)n3nc(CCC(=O)O)nc3n2)cn1,48.58
24,O=C(c1ccc[nH]1)N1CCN(C(c2ccccc2)C(F)(F)F)CC1 (configuration not stated),11.88
25,CCCn1nccc1C(=O)Nc1nc(C)c(C)s1,-44.44
26,CS(=O)(=O)CCCC(=O)Nc1cc(Cl)c(Cl)cn1,59.08

row,Structure (SMILES),INHIBITION [%]
1,COc1ccc(CN2CC(O)CN(C(=O)c3ccccc3)CC2=O)cc1 (configuration not stated),-21.31
2,CCC(C)NC(=O)NCCCn1nc2ccccn2c1=O (configuration not stated),55.7
3,COc1ccc(C(=O)NC(CC(=O)O)c2cccs2)c(OC)c1 (configuration not stated),7.01
4,c1cc(CN2CCCN(c3ccc4cc[nH]c4n3)CC2)ccn1,45.82
5,COc1cc(N2CCC(c3nccn3Cc3ccccn3)CC2)ncn1,53.19
6,Cc1cc(N2CCN(C3CCSCC3)CC2)n2nc(C)c(C)c2n1,39.51
7,COc1nc2ccccc2cc1C1CC(=O)Nc2n[nH]c(C3CCC3)c21 (configuration not stated),13.51
8,CC1CN(C(=O)CN(Cc2ccco2)Cc2cccs2)CCO1 (configuration not stated),26.78
9,N#Cc1cc(F)ccc1Cn1cncn1,-14.79
10,c1ccc(C(OCCNC2CCc3ncnn3C2)c2ccccc2)cc1 (configuration not stated),64.71
11,Cc1cc(C)c(OCC(=O)NS(=O)(=O)c2cccnc2)c(C)c1,-76.17
12,CCC(C)(C)NC(=O)COC(=O)c1cc(C)ccc1NC(=O)N(C)C,60.64
13,CCOc1cc(NC(=O)N(C)Cc2ncnn2C)ccc1C,31.51
14,CCN(CCN(C)C)c1nc(CCN)nc2sc(C)c(C)c12,-6.77
15,CCn1c(C)cc(C(=O)N2CCC(Nc3cccnn3)CC2)c1C,56.58
16,CCc1noc(CN2CCC(C(=O)Nc3cnn(CC)c3)CC2)n1,49.9
17,O=C([C@H]1CCCO1)N1CCc2ncnc(NC3CC3)c2CC1,-15.36
18,COc1ccc(N(c2ccc(OC)cc2)c2ccc(C(=O)O)s2)cc1,14.95
19,CCOCCn1c(=O)[nH]c2cc(C(=O)N(C)Cc3cc(C)[nH]n3)ccc21,14.24
20,CCn1nc(C)c(NC(=O)CN2CC[C@@H](F)C2)c1C,-28.65
21,c1cncc(COCC2CN(Cc3cccnc3)Cc3ccnn3C2)c1 (configuration not stated),56.78
22,COc1ncnc2c1CCN(c1cc(C(F)(F)F)ncn1)CC2,52.08
23,CCN(Cc1cccc(-c2ccncc2)c1)S(C)(=O)=O,63.1
24,CN1C[C@H](O)[C@]2(CCN(Cc3ccc(F)c(F)c3)C2)S1(=O)=O,6.4
25,CNC(=O)C1(c2cnccn2)CCCN1C(=O)Cc1ccsc1 (configuration not stated),36.82
26,Cc1cccc(N2CCC3(CCCN(C(=O)c4cccnc4)C3)C2)n1 (configuration not stated),-37.2

row,Structure (SMILES),INHIBITION [%]
1,Fc1ccc(CN2CCCn3cnc(COCC4CC4)c3C2)cc1,25.48
2,Cc1noc(C)c1S(=O)(=O)N1CCC(Oc2cccnn2)CC1,-12.23
3,O=C(NCC1(Sc2ccccc2)CC1)c1c[nH]nn1,66.4
4,CN(C)S(=O)(=O)N1CCCC(c2ccncn2)C1 (configuration not stated),31.98
5,COc1ccccc1OCC(=O)NCC(O)(c1ccccc1)C1CC1 (configuration not stated),22.75
6,COC(=O)[C@H](C)NC(=O)Cn1ccc2ccc(F)cc21,0.08
7,O=C(CCCc1cn[nH]c1)N1C[C@@H](CN2CCCCCC2)[C@@H](CO)C1,-5.41
8,CC(C)NC(=O)c1nnn(-c2ccc(F)cc2)c1C1CC1,3.89
9,COCC(=O)N1CCN(S(=O)(=O)c2cccs2)[C@H]2CS(=O)(=O)C[C@H]21,18.77
10,COC(=O)c1sc2cccc(F)c2c1CNC(=O)C1CCOC1 (configuration not stated),33.02
11,CC(C(=O)Nc1ccc(N2CCCCC2)nc1)n1ccnc1 (configuration not stated),-34.5
12,Cc1c(C2CCOC(C)(C)C2)nc(N)c(C#N)c1-c1ccc(O)cc1 (configuration not stated),-11.34
13,CC(C#N)CNS(=O)(=O)c1ccc(Br)c(F)c1 (configuration not stated),64.21
14,Cc1nc(-c2ccoc2)n(CC(=O)N(C)CC(C)C)c1C,64.82
15,COc1cc2c(cc1CNCc1ccnc(-n3cccn3)c1)OC(C)C2 (configuration not stated),17.61
16,CCC(=O)c1cccc(S(=O)(=O)NC(C)C#N)c1 (configuration not stated),31.51
17,CC/C(C)=C/CCN1CCN(C)C2(CCNC(=O)CC2)C1 (configuration not stated),20.2
18,Cn1cc(CN2C[C@@H]3COC[C@]3(CNC(=O)c3ccccc3)C2)cn1,23.43
19,CN(C(=O)COCc1ccccc1)C1CCN(CC2CCOC2)CC1 (configuration not stated),-11.88
20,O=C(CSc1nnc(N2CCOCC2)s1)NCc1cccs1,44.98
21,CN(CCc1ccccc1)Cc1c(C2CCNCC2)[nH]c2ncccc12,2.56
22,CCN(C)C[C@@H]1CN(S(=O)(=O)c2ccc(OC)cc2)C[C@@H]1CO,76.82
23,Cc1ccc(S(=O)(=O)Cc2noc([C@@H]3C[C@@H](O)CN3C)n2)cc1,32.59
24,CC(C)c1nnc(NC(=O)C2CSCN2C(=O)C2CCC2)s1 (configuration not stated),-52.32
25,CS(=O)(=O)c1ccc(C(O)CN2CCC(c3ccn[nH]3)CC2)cc1 (configuration not stated),14.82
26,CN(C)C(=O)N1CC[C@@H](O)[C@@H]1Cc1cnn(C)c1,12.88

row,Structure (SMILES),INHIBITION [%]
1,COCC(=O)NCC1(COc2cccnc2)C[C@@H](O)[C@@H](O)C1 (some centres not stated),-40.44
2,O=C(Cc1csc(-c2ccco2)n1)N1CCN(c2nccs2)CC1,4.89
3,O=C(NCC1CC1)C1CN(C(=O)Nc2ccccc2)CC12CCOCC2 (configuration not stated),-48.3
4,CS(=O)(=O)N1CCC2(CC1)CC(Oc1ccccn1)CO2 (configuration not stated),-0.23
5,COCCCC(=O)NS(=O)(=O)c1ccc2c(c1)OCCCO2,54.85
6,Nc1cc2c(nn1)CCN(C(=O)c1csc(-c3ccccc3)n1)C2,29.13
7,Cc1ccc(S(=O)(=O)Nc2ccc(-n3cccc3C(=O)O)c(C)c2)s1,-1.14
8,Cn1cc(C(=O)Nc2cccc(F)c2)ccc1=O,-66.38
9,CC1CCc2nc(NS(=O)(=O)c3cnn(C)c3)sc2C1 (configuration not stated),54.52
10,Cc1ccc(NC(=O)N(C)C)c(C(=O)OCC(=O)NC2CCCC2)c1,49.71
11,COCCNC(=O)c1cnc(N(C)C)nc1C,12.85
12,CN(CCc1ccncc1)C1CCCN(Cc2noc(C3CC3)n2)C1 (configuration not stated),22.34
13,Cc1ccc(C(=O)N2CCC3(CC2)CN(c2ccccn2)CCO3)cc1,56.71
14,c1ccc(Sc2ccc3c(c2)OCO3)c(CNC2=NCCN2)c1,33.59
15,CC(=O)N1CCN(CCNc2ncc(Br)cc2C)CC1,12.43
16,Cc1cc(N2CCCC2c2cc(Nc3cnccn3)nc(C)n2)ncn1 (configuration not stated),43.23
17,CCn1nc(C)c(NC(=O)CN2CC[C@H](CO)[C@@H](O)C2)c1C,7.29
18,Cc1cc(C(=O)N2CCC3(CC2)CN(CCN(C)C)C(=O)O3)nc(C)n1,59.03
19,COc1ccc(F)cc1C(=O)N1CC(c2ccncc2)C1,-26.81
20,CN1CC2(CCN(C(=O)c3ccc4c(=O)n(C)cnc4c3)C2)OC1=O (configuration not stated),52.03
21,O=C(NCCc1cccc(F)c1)NCC(O)c1cccc(F)c1 (configuration not stated),-47.97
22,CNC(=O)NC(=O)CN1CCc2c(Br)ccc(F)c2C1,-20.8
23,O=C(c1ccccc1-c1nc[nH]n1)N1CCOC(C(F)(F)F)C1 (configuration not stated),-99.7
24,Cc1ccc(CN2C[C@H]3CN(Cc4ccccc4Cl)CCN3C2=O)cc1,40.83
